This is an account of results in PubChem BioAssay AID1486 (The Scripps Research Institute Molecular Screening Center, 2009).

Hit rate of the full screen: of about 220,000 compounds, about 2,400 (1.1%) were called active.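 Rule for the calls: active = inhibition above a per-campaign cutoff, the mean inhibition of all tested compounds plus 3 SD (cut at about 27% in these data); inactive = the rest.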 Only a selection was taken, and actives are over-represented in it overall.

The assay is described as follows: growth loss in parental Ba/F3 cells – cell-based, murine pro-B, CellTiter-Glo luminescence, counter-screen for JAK2V617F inhibitor project (AID 1486).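 Note: 0% = DMSO wells and 100% = JAK Inhibitor I control wells.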 The note with it: Ba/F3 parental viability, CellTiter-Glo ATP luminescence; at 5.6 µM; hits give high values. (Cellular ATP, detected with luciferase, serves as a proxy for viable cell number.)
The inhibition is the drop in the measured response relative to a control, in per cent. For `CC(C)C(C)(C#N)NC(=O)CSc1nncn1-c1ccccc1` (stereo not drawn), the inhibition is 6.72% (inactive).
`COc1ccc(Nc2cc(=O)oc3ccccc23)cc1`: the inhibition is 50.9% (active).
Turning to `CCOC(=O)C1CN(S(=O)(=O)c2ccc(F)cc2)C1`, the inhibition is 0.24% (inactive).
`CC(=O)c1sc(NC(=O)c2cccc3ccccc23)nc1C`: the inhibition is 4.12% (inactive).
As to `CCOC(=O)C1=C(CC)OC(N)=C(C#N)C1c1ccc(F)cc1F` (stereo not drawn), the inhibition was 0.94% (inactive).
In the case of `CCOC(=O)c1ccccc1NS(=O)(=O)c1ccc(OC)cc1`, the inhibition was 5.36% (inactive).
With `COc1ccc(NC(=S)Nc2ccccc2Cl)cn1`, the inhibition was 9.94% (inactive).
As to `Cc1ccc(C)c2[nH]c(=O)c(CCNC(=O)c3cccs3)cc12`, the inhibition is 6.4% (inactive).
As to `O=C(CNS(=O)(=O)c1ccccc1)NCC(=O)OCc1ccccc1F`, the inhibition is 8.12% (inactive).
With `CC1Cc2ccccc2N1CC(=O)Nc1ccc2c(c1)OC(F)(F)O2` (stereo not drawn), the inhibition was 4.14% (inactive).
Turning to `COc1ccc(-c2csc(Cc3nc(O)cs3)n2)cc1`, the inhibition is 2.47% (inactive).
Take `O=C1CC(c2ccccc2)CC(O)=C1C=NCCN1CCOCC1` (stereo not drawn): the inhibition was 2.34% (inactive).
For `CCOc1cccc(-c2nnc3sc(COc4ccc(OC)cc4)nn23)c1`, the inhibition was 3.78% (inactive).
In the case of `CC(C)(C)c1nnc(NC(=O)C2c3ccccc3Oc3ccccc32)s1`, the inhibition was 0.88% (inactive).
On to `O=C1NC(c2ccc(-c3ccccc3[N+](=O)[O-])o2)C(C(=O)c2ccc(Cl)cc2)C(O)(C(F)(F)F)N1` (stereo not drawn), for which the inhibition is 6.99% (inactive).
For `O=c1c2ccccc2nc2n1C(CSc1ccc(F)cc1)CN2` (stereo not drawn), the inhibition was 3.79% (inactive).
With `COc1cccc(C(=O)Nc2ccc(NC(=O)c3ccco3)cn2)c1`, the inhibition was -2.07% (inactive).
In the case of `COc1ccccc1NC1=NC(c2ccc(Cl)cc2)N=C(N)N1` (stereo not drawn), the inhibition is 81.1% (active).
For `Nc1nonc1-n1nnc(C(=O)N/N=C/c2cc(Br)ccc2O)c1CSC1=NCCS1`, the inhibition was 4.7% (inactive).
Regarding `CS(=O)(=O)N1CCN(C(=O)Cc2ccccc2)CC1`, the inhibition was -0.7% (inactive).
As to `Cc1c(Cl)c([N+](=O)[O-])nn1CC(=O)NCC1CCCO1` (stereo not drawn), the inhibition was -0.44% (inactive).
The value for `Cc1ccc(-c2cnc(NC(=O)CCC(=O)N(C)Cc3ccccc3)n2C)cc1` was 62.4% (active).
On to `CCOC(=O)/C(=N\Nc1ccccc1[N+](=O)[O-])c1csc(Nc2ccccc2)n1`, for which the inhibition is 12% (inactive).
As to `Fc1ccc(NC(=S)N2CCc3[nH]c4ccccc4c3C2)cc1`, the inhibition was 35% (active).
The same measure for `CCOC(=O)c1cn(Cc2cccc(C)c2)nn1`: 2.15% (inactive); for `CCOC(=O)c1cc(-c2ccc(F)cc2)n(CC(=O)NCc2ccccn2)c1C`: 5.17% (inactive); for `O=C(Cn1c(COc2ccccc2)nc2ccccc21)Nc1cc(Cl)c(Cl)cc1Cl`: 2.68% (inactive).
For `Cc1cc(C)c2nc(SCC(=O)N(C)C3CCS(=O)(=O)C3)cc(C)c2c1` (stereo not drawn), the inhibition is 2.01% (inactive).
For the compound `O=C(NNC(=O)c1cnccc1C(F)(F)F)c1ccc(Cl)cc1`, the inhibition is -1.83% (inactive).
Turning to `Cc1c(/C=N\NC(=O)c2cc3ccccc3o2)c2ccccc2n1C`, the inhibition was 41.3% (active).
The same measure for `Cc1nc(-c2ccccc2)cn2c1nc1ccccc12`: 6.83% (inactive); for `Cc1nn(-c2ccc([N+](=O)[O-])cc2)c(N)c1-c1ccccc1`: -2.11% (inactive).
Consider `N#CC1=C(N)Oc2[nH]c(=S)[nH]c(=O)c2C12C(=O)Nc1ccccc12` (stereo not drawn), for which the inhibition was 1.28% (inactive).
In the case of `Cc1ccc2c(c1)C(O)(CC(=O)c1cccc(-n3cccc3)c1)C(=O)N2` (stereo not drawn), the inhibition is 9.56% (inactive).
With `CNC(=O)Nc1cc(C(C)(C)C)no1`, the inhibition was 54.8% (active).
In the case of `CC(=O)c1ccc(Oc2cc(C)nc(-n3nc(C)cc3C)n2)cc1`, the inhibition was 73.9% (active).
As for `Cc1cc(NC(=O)Nc2ccc(Cl)cc2)n(-c2ccccc2)n1`, the inhibition was 0.47% (inactive).
As to `CC(C)NC(=S)N1CCN(C(c2ccccc2)c2ccccc2)CC1`, the inhibition was 5.27% (inactive).
For the compound `Cc1ccc(C2NC(C(=O)O)CS2)cc1` (stereo not drawn), the inhibition was 4.83% (inactive).
The same measure for `COc1ccc(C2C=C(c3ccc(Br)cc3)Nc3nc(NS(C)(=O)=O)nn32)cc1` (stereo not drawn): -0.92% (inactive).
For `CC1CCN(Cc2nc(-c3ccc(Cl)cc3)no2)CC1`, the inhibition is 36% (active).
The value for `COC(=O)C1NN=C(C(=O)c2ccc(Br)cc2)C1c1cccc(Br)c1` (stereo not drawn) was 5.65% (inactive).
With `Cc1ccc(-c2noc(CN3CCN(Cc4ccccc4)CC3)n2)cc1`, the inhibition is 3.84% (inactive).
As to `Cc1cccc(NC(=O)COc2ccc(Br)cc2C)n1`, the inhibition was 6.66% (inactive).
Take `COC(=O)c1sccc1NC(=O)CC1C(=O)NCCN1C(=O)Nc1ccc(F)cc1F` (stereo not drawn): the inhibition was -2.58% (inactive).
The value for `COc1cc2c(cc1O)[C@H](Cc1ccc(Oc3cc(C[C@@H]4NCCc5cc(OC)c(O)cc54)ccc3O)cc1)NCC2` was 5.61% (inactive).
In the case of `CCN(CC)CCNCc1ccc(OCc2ccc(Cl)nc2)c(OC)c1`, the inhibition was 2.52% (inactive).
The value for `CCCOn1c(-n2nc(C)cc2C)nc2ccccc2c1=O` was 34% (active).
On to `CC1=CC(C)(C)NC(=S)N1NC(=O)c1ccccc1Cl`, for which the inhibition is -3.65% (inactive).
Regarding `COc1cc2c(cc1OC)CN(C(=O)c1ccc(S(=O)(=O)N3CCCCCC3)cc1)CC2`, the inhibition is 10% (inactive).
Turning to `Cn1ccc(=Nc2ccc(NC(=O)c3ccc(N=c4ccn(C)c5ccc([N+](=O)[O-])cc45)cc3)cc2)cc1`, the inhibition is 29.7% (active).
The value for `COc1cccc(Nc2nnc(SCC(=O)N3CC(=O)Nc4ccccc43)s2)c1` was -3.89% (inactive).
Consider `C=CCNC(=S)N/N=C/c1ccc(C)s1`, for which the inhibition was -10.6% (inactive).
On to `Clc1ccc(C[n+]2cc(-c3ccccc3)n3c2CCC3)cc1`, for which the inhibition is 63.7% (active).
`COc1ccc(Cl)cc1NC(=O)NC(C)C(C)(C)C` (stereo not drawn): the inhibition was 2.98% (inactive).
As to `O=c1cc(O)c(-c2cccc(C(F)(F)F)c2)c(Cl)[nH]1`, the inhibition is 13.5% (inactive).
The same measure for `CCN1/C(=C\c2ccc3ccccc3[n+]2CC)Sc2cc(C)ccc21`: 88.7% (active); for `Cc1csc(CN(C)C(=O)CC2C(=O)NCCN2CC(C)(C)C)n1` (stereo not drawn): 9.22% (inactive); for `CCCCCCn1c(CN2CCCCC2)nc2c1c(=O)n(C)c(=O)n2C`: 2.14% (inactive).
On to `Cc1ccc(C2CCN(C(=S)Nc3cccc(Cl)c3)C2)cc1` (stereo not drawn), for which the inhibition is 54% (active).
The value for `Cc1cc(C)n(-c2nnc(C)n2NC(=O)c2cccc(Cl)c2)n1` was -0.31% (inactive); that for `Cc1cc(N2CCN(Cc3ccc4c(c3)OCO4)CC2)n2ncnc2n1` was 8.83% (inactive).
For `Cc1noc(C)c1C(=O)OCC(=O)/C=C1\N(C)c2ccccc2C1(C)C`, the inhibition is 4.98% (inactive).
